ChEMBL document CHEMBL4513216, “Probing the Open Global Health Chemical Diversity Library for Multistage-Active Starting Points for Next-Generation Antimalarials” (ACS Infect Dis, 2020)
Among all 69,000 compounds or so, about 8,600 (12%) showed an effect of 50% or more. The list comes from a sample in which strong results are over-represented; it also holds similar structures and randomly drawn compounds.

Test system: Plasmodium berghei
Experiment: Screen against P. berghei liver stage (PbLuc), transformed with Luciferase, at 10uM
Type: functional, HepG2
Conditions: tested at 10 uM

Structure (SMILES)	INHIBITION [%]
O=C1CC(NCc2ccccn2)CN1CCc1ccc(F)cc1 (stereo not given)	17.8
Cc1ccc(NC2CCN(C(=O)COC3CCCCC3)CC2)nn1	-7.81
CC(c1nc(C2CC2)no1)N1CCc2c(ncn2C)C1 (stereo not given)	56
CCCC1C=CCN1C(=O)c1cc(COc2ccccc2)[nH]n1 (stereo not given)	-1.49
Cc1ccc(C(=O)NCCn2nc(-n3cncn3)ccc2=O)c(C)c1	16.5
CN(CCNS(C)(=O)=O)C(=O)c1ccc(Cl)c(Cl)c1	66.5
CC(C)c1nccc(CN2CCC(c3nc4ccccc4n3C)CC2)n1	52.6
Cc1cc(NC(=O)CN2CCCC2c2noc(C)n2)n(C)n1 (stereo not given)	-25.8
CCOc1ccccc1C(C(=O)O)N(C)CC1CCOCC1 (stereo not given)	41.3
O=C1NCCN1C1CCN(CCOc2cccc3ccccc23)CC1	69.1
O=C(NC1CC(F)(F)C1)[C@]12COC[C@H]1CN(Cc1ccccc1)C2	61.1
Cc1cccc(CN2C[C@@H]3COC[C@]3(CNC(=O)N3CCCC3)C2)n1	21
CC(C)(C)c1nc(CN(CCO)Cc2cc(Br)ccc2F)no1	-38.2
CCOC(=O)N1CCN(CC(=O)Nc2ccc(F)cc2Cl)CC1	25.6
CN(C)Cc1cn2c(n1)CN(CC1CCCC1)CC2	29
c1ccc2nc(CN3CCCC3c3noc(C4CC4)n3)ccc2c1 (stereo not given)	54.7
Cc1nc(C2CCCN2C(=O)Cn2cncn2)no1 (stereo not given)	-14
COc1ccc(CC(=O)N2CCCC2Cn2cc(C)cn2)c(OC)c1 (stereo not given)	43.2
CC(C)c1nccn1-c1cncc(C2CCCN(C3CCCC3)C2)n1 (stereo not given)	41.2
O=C(O)c1c(-c2ccncc2)ncc2c1CCN(CC1CCOC1)C2 (stereo not given)	34.9
Cc1cccc(CN2CCCC2(C(N)=O)c2cnccn2)n1 (stereo not given)	42.4
Cc1cc(C)cc(CNC(C)c2c(C)nn(C)c2C)c1 (stereo not given)	58
COc1cc(C)ccc1OCCC(=O)N1CCCC(n2cncn2)C1 (stereo not given)	-16
CCN(CC(=O)NC(C)C)S(=O)(=O)N1CCCCCC1	-12.6

Structure (SMILES)	INHIBITION [%]
Cc1cccc(NC2CCN(C(=O)Nc3cccc4[nH]ccc34)CC2)n1	76.1
CCc1ccccc1OCCN1CCC(NS(C)(=O)=O)CC1	43.1
O=S(=O)(C1CC1)N1CCCn2cnc(COc3cccnc3)c2C1	-4.26
CC(C)C1CN(c2ncccn2)CCC(=O)N1CC1CC1 (stereo not given)	9.63
O=C(c1cccc(O)n1)N1CCC(O)(CN2CCC(F)(F)CC2)C1 (stereo not given)	-21.6
CCN1CCC(CC(=O)NCCc2nc(C)c(Cl)s2)CC1	13
Cc1ccc(C(C)NC(=O)N2CCCN(CC(F)F)CC2)s1 (stereo not given)	60.9
CCCS(=O)(=O)N1CCCC(c2nc(-c3ccccc3)c[nH]2)C1 (stereo not given)	44.4
COC(=O)c1cc(OC)ccc1NCC(=O)NCC(=O)N1CCCC1	2.03
CS(=O)(=O)NCc1cn2c(n1)CN(C(=O)c1ccc[nH]1)CC2	27.3
O=C(CCN1CCCCC1c1cc2ccccc2[nH]1)N1CCOCC1 (stereo not given)	55.8
Cc1ccc(OCC(C)NS(=O)(=O)N(C)C)cc1 (stereo not given)	51.5
O=C(O)Cn1ccc(=O)c2cc(F)ccc21	25.3
CC(C)NC(=O)N1CC[C@@H]2[C@@H]1CC(=O)N2Cc1cccnc1	6.27
Cn1cc(-c2cnc(N3CCCC3)nc2)cc1C(=O)N1CCOCC1	-18.4
N#CCCSc1nnc(Cc2ccccc2F)o1	20.5
c1ccc(Cc2nc(CN3CCCC3Cn3cncn3)cs2)cc1 (stereo not given)	23.5
CNc1cc(-c2ccncc2)ncn1	24.8
CC(NC(=O)NCCCn1cncn1)c1ccc(C(F)(F)F)cc1 (stereo not given)	-16.88
O=C(Cn1ccc(C(=O)O)n1)Nc1c(Cl)cccc1Cl	19.09
CCc1ccc(O)c(C(=O)N2CCCN(CC(=O)N(CC)CC)CC2)c1	-1.57
O=C(Nc1nccs1)NC1CCN(Cc2ccccc2)CC1	15
CCn1c(C)cc(C(=O)N2C[C@@H](C(=O)O)[C@H](c3ccccc3)C2)c1C	35.8
CCOCC1COCCC12CCN(C(=O)CCOC)CC2 (stereo not given)	8.67

Structure (SMILES)	INHIBITION [%]
CCOC(=O)c1ccc(NC(=O)c2c(O)nc3c(c2O)CCCC3)cc1	27.5
CC(O)Cc1cn(CC2CCN(c3nccc4occc34)CC2)nn1 (stereo not given)	11.8
CCN(C)c1ncnc2c1CCN(S(=O)(=O)c1ccccc1)CC2	43.9
COC(=O)c1ccc(N2CCN(C(=O)c3ccncc3)C(C)C2)cc1 (stereo not given)	27.1
CCN(CC)CC(=O)N(C)C(c1cccc(F)c1)c1ccccn1 (stereo not given)	-4.16
Cc1nc(CN2CCC(c3nc4ccccc4n3C)CC2)co1	42.3
CN(CC1CC1)c1ccc2ccc(C(=O)NCCc3ccccc3)cn12	38.3
CCOc1ccccc1NC(=O)N(CCO)Cc1ccsc1	-8.51
Cc1nc(CCNC(=O)NCC(c2ccco2)N(C)C)cs1 (stereo not given)	55.6
O=C(c1cccc(-n2cccn2)c1)N1CCCOC(CN2CCCC2)C1 (stereo not given)	13.7
CN1CCN(Cc2cccnc2)C(=O)C12CCN(C1CCOC1)CC2 (stereo not given)	40.3
COc1ccc(C2=Nn3c(CCN)nnc3-c3ccccc3C2)cc1	21.7
Cc1c[nH]c(CN(C)C(C(=O)O)c2c(F)cccc2OC(C)C)n1 (stereo not given)	58.2
O=C(NCc1ccco1)[C@@H]1CC[C@@H]2[C@@H](CCN2Cc2ccc(F)cc2)O1	5.87
Cc1cc(C)c(CNC(=O)N2CCN(c3ccncc3)CC2)c(=O)[nH]1	-21.45
CC(c1ccon1)N(C)S(=O)(=O)NCc1ccccc1 (stereo not given)	50.9
COC(=O)CN1CC(c2nc(Cc3ccccc3)no2)C1	-14.6
Cc1nc(-c2ccco2)ccc1C(=O)NCCN1CCN(C)CC1	23.5
O=C(c1cccc(F)c1)N1CCC2(CC1)CN(c1ccccn1)CCO2	57.9
COC(=O)c1ccoc1CN(C)Cc1ccccc1	37.1
Cn1nc(C2CN(S(C)(=O)=O)C2)c2nccnc21	35.2
Cc1ccc2nc(CN(C)Cc3[nH]nc4c3CCC4)[nH]c2c1C	-59.5
